Measured values published in PubChem BioAssay.
Calls of active or inactive are those of the source. How the calls were made is not given here.

biological target: Lethal factor (Bacillus anthracis) (UniProt P15917); assay: Bacillus anthracis lethal factor inhibition, microsphere flow cytometry protease assay, validation at 10 µM (AID 588461); conditions: multiplex microsphere protease cleavage assay, stronger effect = higher value

Row | SMILES | inhibition
1 | Cc1nc2ccccc2n1CC(=O)NC1CCCC1 | -4.4% (inactive)
2 | O=C1c2cccc3cccc(c23)C(=O)N1c1ccccn1 | 1.1% (inactive)
3 | COC(=O)C1=C(C)N(Cc2ccco2)C(=O)/C1=C\c1ccc([N+](=O)[O-])cc1 | -3.7% (inactive)
4 | COc1ccc(-c2cc(C(=O)N3CCOCC3)c3cc(C)ccc3n2)cc1 | 2.3% (inactive)
5 | Cc1ccccc1-c1coc2cc(O)ccc2c1=O | 1.6% (inactive)
6 | CC1(C)c2ccccc2N2CC(=O)NC21/C=C/c1ccco1 (configuration not stated) | 0.4% (inactive)
7 | CC(=O)N=c1sc(S(N)(=O)=O)nn1C | 4.2% (inactive)
8 | c1ccc(CNc2ncnc3nc[nH]c23)cc1 | -4.8% (inactive)
9 | COc1cc(CNCCc2c[nH]c3ccccc23)cc(Cl)c1OCC(N)=O | -5.2% (inactive)
10 | CC1(C)CC(CNCCC(c2ccc(F)cc2)c2ccco2)CCO1 (configuration not stated) | 3.4% (inactive)
11 | COc1ccc(CNC(=O)N[C@H](C(=O)O)C(C)C)cc1OC | -8.3% (inactive)
12 | COc1ccc(/C=C2\CCn3c2nc2cc(C(=O)O)ccc2c3=O)cc1OC | 8% (inactive)
13 | COc1ccc(C(C)N2CC34C=CC(O3)C(C(=O)OCC(C)C)C4C2=O)cc1 (configuration not stated) | 0.2% (inactive)
14 | Cc1ccc(C(=O)COC(=O)c2cnccn2)cc1[N+](=O)[O-] | -5.2% (inactive)
15 | CCCCOc1ccc(C(=O)CCN2CCCCC2)cc1 | -1.7% (inactive)
16 | CC12CCC(C(=O)NCc3ccc4c(c3)OCO4)(CC1=O)C2(C)C (configuration not stated) | 4.8% (inactive)
17 | COc1cc2c(cc1OC)-c1cc(NC3CCCCCC3)nc(=O)n1CC2 | -7.4% (inactive)
18 | COc1ccc(N2CCN(C(=S)NCc3ccccc3)CC2)cc1 | 2.2% (inactive)
19 | COc1ccc2cc(C(=O)Nc3ccc(S(N)(=O)=O)cc3)sc(=O)c2c1OC | 1.5% (inactive)
20 | COc1ccc(N2C(=O)[C@@H]3Cc4ccccc4CN3C2=O)cc1 | -0.7% (inactive)
21 | COc1ccc(-c2[nH]ncc2CN(C)C(C)c2ccon2)c(OC)c1 (configuration not stated) | 0% (inactive)
22 | COc1ccc(C2NC(C(=O)O)Cc3c2[nH]c2ccccc32)cc1CN1CCN(c2ccc(F)cc2)CC1 (configuration not stated) | 2.2% (inactive)
